Assay outcomes deposited in PubChem by National Center for Advancing Translational Sciences (NCATS).
FUS suppressor = qHTS for Suppressors of FUS Proteinopathy: Primary screen using FUS-linked yeast assay. AID 1347120, 2019. S. cerevisiae FUS-expressing, growth rescue, OD600, 24 h. 390,000 tested, 0.24% active. Potency, µM (highest dose often 76.6 µM), most hits filed as activators; also: nearly all actives have a fitted effect of over 55% in size
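Restored growth of FUS-toxic S. cerevisiae, read as 600 nm absorbance after 24 h at 30C in galactose medium (starting OD 0.005). Controls CP55940 and DMSO.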
TDP43 rescue = qHTS of TDP-43 Inhibitors | TDP-43 expressing yeast growth rescue, BacTiter-Glo, 24 h | Potency, µM (titrated, usually from 46.1 µM), most hits filed as activators | 410,000 tested, 1.8% active | AID 652104, 2013; also: nearly all actives have a fitted effect of over 50% in size
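In this qHTS, compounds that restore growth of yeast expressing TDP-43 appear as activators. Cells (OD600=0.02, galactose medium, raffinose-pregrown) are incubated with compound 24 hr at 30 deg C and growth is quantified by BacTiter-Glo.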
Abeta yeast res = qHTS for compounds that reverse cellular toxicity of Amyloid beta (A-beta) peptide in yeast: Primary Screen. yeast expressing A-beta42, growth rescue, OD600, 48 h; response scale: 0% DMSO, 100% iron-clioquinol control. Potency, µM (titrated, usually from 46.1 µM), usual class: activators. 410,000 tested, 0.063% active. AID 1347071, 2019; also: nearly all actives have a fitted effect of over 55% in size
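Growth rescue measured by 600 nm absorbance after 48 h yeast culture at 30 C with compound. Values normalized between DMSO and an equimolar ferric chloride plus clioquinol control.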
aSyn rescue = qHTS of alpha-syn Inhibitors; Yeast expressing alpha-synuclein, growth rescue, BacTiter-Glo, 24 h; Potency, µM (highest dose often 46.1 µM), actives largely listed as activators; 370,000 tested, 0.14% active; AID 652106, 2013; also: nearly all actives have a fitted effect of over 65% in size
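Rescue of yeast growth: cells expressing toxic alpha-synuclein, induced in galactose at OD600 0.02, incubated with compound 24 h at 30 C. ATP luminescence quantified growth; inhibitors of toxicity appear as activators.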
Mito fusion yeast = qHTS Assay for Small Molecule Inhibitors of Mitochondrial Division or Activators of Mitochondrial Fusion. S. cerevisiae fusion-defective mutant growth rescue, CellTiterGlo 48 h. Potency, µM (doses to about 46.1 µM), actives largely listed as activators. 320,000 tested, 0.23% active. AID 485298, 2010; also: nearly all actives have a fitted effect of over 45% in size
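Yeast fusion mutant, YPEG (non-fermentable carbon), compound, 48 h at 37C non-permissive; CellTiterGlo added, 10 min RT, luminescence read. Rescued growth = division inhibition.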
Hits are given with their value; n = inactive; u = inconclusive; x = no result given; ! = a repeat was not active; [ ] = another dose, or the depositor's remark. Compounds with a hit are over-represented: about 2.2% of the library has one in this group of screens. Calls follow the shape of the dose curve; as a rule, active = well fitted curve in the direction sought with a large enough effect; inconclusive = small, poorly fitted or top-dose-only effect, or another doubt; inactive = no such curve, though single readings can be large; an effect the other way counts as inactive or inconclusive.

SMILES	FUS suppressor	TDP43 rescue	Abeta yeast res	aSyn rescue	Mito fusion yeast
CC(=O)Nc1nc(-c2cccs2)cs1	n	n	n	n	n
CCc1ccccc1NC(=O)c1ccc2c(SCC(=O)O)c3c(nc2c1)CCC3	n	n	n	x	x
C=C(Cl)COc1ccc2c(CCCC)cc(=O)oc2c1	n	u	n	n	n
Nc1nc(SCc2ccccc2Cl)c2ncn(C3OC(CO)C(O)C3O)c2n1 (configuration not stated)	n	n	n	n	x
Cc1cccc(OCCCCn2c(C3CC(=O)N(c4ccccc4Cl)C3)nc3ccccc32)c1 (configuration not stated)	n	n	n	x	x
CCC(C(=O)Nc1cc(OC)cc(OC)c1)n1nc(-c2ccc(C)c(C)c2)ccc1=O (configuration not stated)	u	28µM	u	x	x
Cc1cccc(C)c1NC(=O)CCCN1C(=O)C(c2ccccc2)Oc2cccnc21 (configuration not stated)	n	n	n	n	12.6µM
O=C1/C(=C/C=C/c2ccco2)SC(=S)N1c1ccc(O)cc1	n	11.2µM	n	n	n
Cc1cccc(C(=O)O/N=C(\N)c2ccc(Br)cc2)c1	n	6.3µM	n	n	n
COc1ccc(-c2cc(NC(C)=O)c3ncc(-c4cccc(C(F)(F)F)c4)n3c2)c(OC)c1	u	12.6µM	n	n	x
Cc1ccc(C(C[N+](=O)[O-])c2c(N)n(C)c(=O)n(C)c2=O)cc1 (configuration not stated)	n	u	n	u	n
CCOc1ccc(CCNS(=O)(=O)c2c(C)nc3sc(C)cn3c2=O)cc1OCC	n	n	n	x	x
COc1ccc(-c2cc(OC(=O)c3cccc(Cl)c3)c3c(C)oc(C)c3c(=O)c2)cc1OC	u	n	n	x	x
CCCCNC(=O)C[C@H]1C(=O)N(Cc2ccc(OC)cc2)C2=CCCCC[C@@]21C(=O)OC	n	x	x	x	x
Cc1cccc(N2CCN(CCCNC(=O)c3sc4ncccc4c3-n3cccc3)CC2C)c1 (configuration not stated)	n	n	n	x	x
COc1ccc(C2(c3ccc(OC)cc3)NC(=O)N(CC(=O)NC3(C#N)CCCC3)C2=O)cc1	x	n	n	n	n
Cc1cccc(N(C(=O)c2snc(C(N)=O)c2N)C(C(=O)NCc2ccccc2)c2ccncc2)c1 (configuration not stated)	n	n	n	n	n
COc1cc(C)c(NC(C)C(=O)c2c(C)[nH]c3ccccc23)cc1OC (configuration not stated)	x	x	x	n	x
O=S(=O)(c1cccc(-c2csc(N/N=C/c3ccco3)n2)c1)N1CCOCC1	u	16µM	n	n	n
Cc1ccc(-c2nc3sc(CCNC(=O)c4ccc(Br)o4)c(C)n3n2)cc1	u	18µM	n	x	x
Cc1ccc(NC(=O)CN(CCc2ccccc2)S(=O)(=O)c2ccccc2)c(C)c1	n	n	n	x	x
CCC(C)c1ccc(NC(=S)NCCn2cc(Br)cn2)cc1 (configuration not stated)	n	n[0.397 µM]	10µM	n	n
CCCNC(=O)c1cc2c3ccccc3n(C)c2s1	n	14.1µM	n	n	u
S=C(NCc1ccccc1)N1CCc2ccccc2C1	n	11.2µM	n	n	n
Cn1c(-c2ccccc2F)cc2onc(-c3ccccc3)c2c1=O	n	20µM	n	n	u
SMILES	FUS suppressor	TDP43 rescue	Abeta yeast res	aSyn rescue	Mito fusion yeast
CC(C)CCn1c(/C=C/c2ccccc2)nc2ccccc21	n	14µM	n	x	x
Cc1cccc(N2CCN(C(=O)c3cnn(-c4ccc(F)cc4F)c3C3CCN(C(=O)OC(C)(C)C)CC3)CC2)c1C	n	n	n	x	x
O=C(C1CCCN(S(=O)(=O)c2cc(Cl)ccc2Cl)C1)N1CCCCCC1 (configuration not stated)	x	11µM	n	n	n
Cc1cc(C)c(S(=O)(=O)NCCc2sc3nc(-c4ccc(F)cc4)nn3c2C)c(C)c1	n	20µM	u	x	x
CN(C)c1nc(OCCNC(=O)Nc2ccc(Cl)cc2)nc(N(C)C)n1	n	n	n	n	n
CC(=O)c1ccc(N2CCN(C(=O)/C=C/c3ccc4ccccc4n3)CC2)cc1	n	u	n	10µM	n
CCOc1ccc(Nc2nnc(Cc3ccc(OC)cc3)c(=O)[nH]2)cc1	n	n	n	n	n
